# Experimental data reported in PubChem BioAssay (NCATS).
# Values joined by “and” are separate entries in the source; they are usually repeats but may differ in a detail not shown here. Equal entries are not always repeated. Inconclusive results are not listed. Where a call stands in place of a potency, no number is given. More than one record can exist for a structure, and the calls need not agree. Active and inactive are the calls of the source. Unless noted, the call rests on the fitted dose curve; in most records, active means well fitted curve in the direction sought with a large enough effect; inconclusive means small, poorly fitted or top-dose-only effect, or another doubt; inactive means no such curve, though single readings can be large; an effect the other way counts as inactive or inconclusive. Peptide text beside a SMILES is read from it.
# What was measured:
# [1] = High-throughput drug toxicity screening in the BPDCN cell line Cal-1 (AID 1224825; call rule not given here); details: Cal-1 BPDCN cell viability, qHTS; at 45.8 µM (top of the series) unless noted
# Outline: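 Exponentially growing Cal-1 cells, 500 per well in phenol red-free RPMI with 10% FBS, were exposed to compounds for 48 h at 37 °C, 5% CO2. Viability was read by CellTiter-Glo luminescence and normalised to DMSO (100%) and 9.2 uM bortezomib (0%).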
# [2] = qHTS assay for measurement of the activity of small molecule inhibitors on Zika virus induced Caspase-3 activity in human iPSC derived neural progenitor cells (hNPCs) (AID 1224857); further: nearly all actives have a fitted effect of over 65% in size; further: potency means the concentration at half of the fitted maximal effect
# Outline: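 Zika virus (2 FFU/cell) infection of human iPSC-derived NPCs, 6 h, following 1 h compound preincubation. Read-out: Caspase-Glo 3/7 luminescence.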
# [3] = qHTS assay for measurement of the activity of small molecule inhibitors on Zika virus induced Caspase-3 activity in human astrocytoma cells (AID 1224859); further: potency means the concentration at half of the fitted maximal effect
# Outline: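 Caspase activation in ZIKV-infected SNB-19 cells (2 FFU/cell, 6 h) measured by Caspase-Glo 3/7 luminescence after 30 min RT; compound pre-incubated 1 h; normalised to uninfected and infected controls.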
# [4] = qHTS Screen of the MIPE 4.0 Collection Against Ewings Sarcoma (TC71) (AID 1259253); further: nearly all actives have a fitted effect of over 40% in size; further: potency means the concentration at half of the fitted maximal effect
# Outline: (§1)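 Measured: ATP luminescence (CellTiter-Glo) 10 min after reagent addition, following 48 h drug treatment. Relative luciferase units converted to percent activity, with no-cell wells as full and DMSO wells as zero inhibition.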
# [5] = qHTS Screen of the MIPE 4.0 Collection Against Ewings Sarcoma (TC32) (AID 1259256); further: nearly all actives have a fitted effect of over 45% in size; further: potency means the concentration at half of the fitted maximal effect
# Outline: as §1
# [6] = P-glycoprotein substrates identified in KB-3-1 adenocarcinoma cell line, qHTS therapeutic library screen (AID 1346986); further: nearly all actives have a fitted effect of over 60% in size
# Outline: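 Resistance attributable to P-gp was assessed by comparing AC50 in KB-8-5-11 with parental KB-3-1 and by tariquidar reversal. Cells were exposed 72 h and viability read by CellTiter-Glo.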
# [7] = Natriuretic polypeptide receptor (hNpr1) antagonism - Pilot counterscreen GloSensor control cell line (AID 1347045; calls by dose curve)
# Outline: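 Luminescence was read before and 20 min after adding 50 uM SNP, which stimulates soluble guanylyl cyclase. The HEK293 cells expressing the GloSensor cGMP sensor had been preloaded with 2% reagent for 2 h and treated with compound.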
# [8] = target: Atrial natriuretic peptide receptor 1 (Homo sapiens) (UniProt P16066); experiment: Natriuretic polypeptide receptor (hNpr1) antagonism - Pilot screen (AID 1347049; calls by dose curve)
# Outline: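 HEK293 cells co-expressing hNpr1 and the GloSensor pGS-40F cGMP luciferase sensor were preloaded with 2% GloSensor reagent for 2 h. Compounds were added for 30 min at room temperature, then cells were stimulated with 0.1 nM hNppA for 20 min before luminescence readout.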
# [9] = target: Atrial natriuretic peptide receptor 2 (Homo sapiens) (UniProt P20594); experiment: Natriuretic polypeptide receptor (hNpr2) antagonism - Pilot subtype selectivity assay (AID 1347050; calls by dose curve)
# Outline: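 cGMP-sensor HEK293/hNpr2 cells; 2% GloSensor reagent 2 h RT; compounds 30 min; baseline luminescence read; 1 nM hNppC agonist 20 min RT; final luminescence read by CCD camera. Antagonism = reduced post-agonist signal.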
# [10] = qHTS assay to identify small molecule inhibitors of chordoma cells - UCH-1 (AID 1259355); further: nearly all actives have a fitted effect of over 55% in size
# Outline: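 Luminescent ATP read-out (CellTiter-Glo, 30min at room temperature) measured viability of UCH-1 cells exposed for 48hr to test drugs at 15 concentrations, co-dosed with a five-agent combination of auranofin, camptothecin, doxorubicin, rubitecan and topotecan.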
# [11] = qHTS assay to identify small molecule inhibitors of chordoma cells - UCH-2 (AID 1259356)
# [12] = P-glycoprotein substrates identified in KB-8-5-11 adenocarcinoma cell line, qHTS therapeutic library screen (AID 1346987); further: nearly all actives have a fitted effect of over 65% in size
# Outline: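 Steps: plate 500 KB-8-5-11 cells/well in DMEM + 10% FCS (colchicine removed); pin compounds in dose-response; incubate 72 h, 37 degree C, 5% CO2; add CellTiter-Glo, 5 min; read luminescence.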
# [13] = qHTS Screen of the MIPE 4.0 Collection Against Ewings Sarcoma (EW8) (AID 1259255); further: nearly all actives have a fitted effect of over 35% in size
# Outline: as §1
# Chain of Atrial natriuretic peptide receptor 1 (Homo sapiens) (P16066 whole entry, looked up): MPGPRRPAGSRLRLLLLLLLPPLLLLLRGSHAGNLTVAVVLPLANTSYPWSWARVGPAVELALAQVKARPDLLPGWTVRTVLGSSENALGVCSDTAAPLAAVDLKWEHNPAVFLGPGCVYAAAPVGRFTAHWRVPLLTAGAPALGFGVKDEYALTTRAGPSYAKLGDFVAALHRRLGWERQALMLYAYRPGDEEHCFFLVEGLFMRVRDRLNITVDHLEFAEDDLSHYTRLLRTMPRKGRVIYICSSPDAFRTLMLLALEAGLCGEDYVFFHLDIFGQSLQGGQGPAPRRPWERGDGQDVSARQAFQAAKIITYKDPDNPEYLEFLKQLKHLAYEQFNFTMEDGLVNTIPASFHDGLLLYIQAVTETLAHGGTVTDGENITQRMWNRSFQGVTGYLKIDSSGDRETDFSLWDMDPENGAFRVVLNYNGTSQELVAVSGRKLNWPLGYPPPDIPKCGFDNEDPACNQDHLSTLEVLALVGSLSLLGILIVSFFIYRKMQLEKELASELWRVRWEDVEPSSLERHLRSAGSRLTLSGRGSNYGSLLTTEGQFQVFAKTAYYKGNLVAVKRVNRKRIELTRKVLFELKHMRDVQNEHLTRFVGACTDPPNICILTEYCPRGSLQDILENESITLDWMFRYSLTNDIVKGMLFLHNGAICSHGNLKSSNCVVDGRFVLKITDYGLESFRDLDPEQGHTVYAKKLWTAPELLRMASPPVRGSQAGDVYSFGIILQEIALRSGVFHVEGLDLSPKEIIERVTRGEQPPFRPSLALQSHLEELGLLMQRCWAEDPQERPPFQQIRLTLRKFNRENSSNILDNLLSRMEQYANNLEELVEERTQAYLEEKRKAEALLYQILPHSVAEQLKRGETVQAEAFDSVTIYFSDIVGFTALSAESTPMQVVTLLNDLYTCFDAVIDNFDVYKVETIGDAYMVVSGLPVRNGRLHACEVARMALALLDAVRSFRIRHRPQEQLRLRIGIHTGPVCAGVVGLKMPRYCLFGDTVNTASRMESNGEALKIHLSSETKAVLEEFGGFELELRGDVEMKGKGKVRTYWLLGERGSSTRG
# Chain of Atrial natriuretic peptide receptor 2 (Homo sapiens) (P20594 whole entry, looked up): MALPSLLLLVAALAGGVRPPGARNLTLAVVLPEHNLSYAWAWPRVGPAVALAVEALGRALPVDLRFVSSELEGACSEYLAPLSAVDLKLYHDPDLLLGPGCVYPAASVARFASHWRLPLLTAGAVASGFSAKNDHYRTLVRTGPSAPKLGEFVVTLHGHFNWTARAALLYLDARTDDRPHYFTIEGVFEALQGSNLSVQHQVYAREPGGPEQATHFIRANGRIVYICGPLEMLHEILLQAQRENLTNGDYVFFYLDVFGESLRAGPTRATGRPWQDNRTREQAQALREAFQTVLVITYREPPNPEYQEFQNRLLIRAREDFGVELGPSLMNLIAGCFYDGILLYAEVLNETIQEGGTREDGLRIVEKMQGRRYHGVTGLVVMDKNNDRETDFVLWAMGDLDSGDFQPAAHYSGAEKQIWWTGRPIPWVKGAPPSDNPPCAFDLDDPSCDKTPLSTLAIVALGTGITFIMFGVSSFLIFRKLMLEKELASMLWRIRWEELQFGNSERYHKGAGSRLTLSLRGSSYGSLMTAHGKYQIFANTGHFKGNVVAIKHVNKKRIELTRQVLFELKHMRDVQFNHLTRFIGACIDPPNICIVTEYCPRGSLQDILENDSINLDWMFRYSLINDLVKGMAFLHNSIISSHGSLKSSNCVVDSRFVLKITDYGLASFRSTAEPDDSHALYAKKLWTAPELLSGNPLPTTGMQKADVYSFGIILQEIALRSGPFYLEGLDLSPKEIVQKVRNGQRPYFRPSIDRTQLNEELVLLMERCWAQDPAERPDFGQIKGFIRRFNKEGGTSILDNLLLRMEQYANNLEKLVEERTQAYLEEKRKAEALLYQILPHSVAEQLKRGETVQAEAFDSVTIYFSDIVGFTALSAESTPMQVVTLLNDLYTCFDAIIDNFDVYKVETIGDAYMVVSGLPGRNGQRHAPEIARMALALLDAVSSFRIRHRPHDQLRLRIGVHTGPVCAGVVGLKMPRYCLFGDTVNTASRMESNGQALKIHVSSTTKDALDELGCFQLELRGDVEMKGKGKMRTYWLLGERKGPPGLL
structure (smiles),measurement,setting,value
O=c1ccc2ccc(O)c(O)c2o1,viability (% of control),[1],20.8%
same,Potency,[2],inactive
same,Potency,[3],inactive
same,Potency,[4],14.8 µM (active)
same,Potency,[5],13.2 µM (active)
same,Potency,[6],inactive
same,Potency,[7],inactive
same,Potency,[8],inactive
same,Potency,[9],inactive
Cc1cccc(C)c1OCC(=O)N[C@@H](Cc1ccccc1)[C@@H](O)C[C@H](Cc1ccccc1)NC(=O)[C@H](C(C)C)N1CCCNC1=O,viability (% of control),[1],91.4%
same,Potency,[2],inactive
same,Potency,[3],inactive
same,Potency,[10],inactive
same,Potency,[11],inactive
N=C(N=C(N)N)N1CCOCC1,viability (% of control),[1],127%
same,Potency,[2],inactive
same,Potency,[3],inactive
same,Potency,[10],inactive
same,Potency,[11],inactive
same,Potency,[12],inactive
NC(=O)Cc1cccc(C(=O)c2ccccc2)c1N,viability (% of control),[1],114%
same,Potency,[2],inactive
same,Potency,[3],inactive
same,Potency,[13],inactive
same,Potency,[5],4.69 µM (active)
same,Potency,[12],inactive
CCOC(=O)c1c(C)n(C)c2ccc(O)cc12,viability (% of control),[1],87.8%
same,Potency,[2],inactive
same,Potency,[3],inactive
same,Potency,[10],inactive
same,Potency,[11],inactive
same,Potency,[12],inactive
Oc1ccc2ccccc2c1SSc1c(O)ccc2ccccc12,viability (% of control),[1],0.636%
same,Potency,[2],8.91 µM (active)
same,Potency,[3],inactive
same,Potency,[6],inactive
same,outcome,[8],inactive; inac
Nc1cc(C(Cl)=C(Cl)Cl)c(S(N)(=O)=O)cc1S(N)(=O)=O,viability (% of control),[1],106%
same,Potency,[2],inactive
same,Potency,[3],inactive
same,Potency,[13],inactive
same,Potency,[5],inactive
same,Potency,[10],inactive
same,Potency,[11],inactive
CN(C)[C@@H](CCOc1cccc2ccccc12)c1ccccc1,viability (% of control),[1],78.2%
same,Potency,[2],inactive
same,Potency,[3],inactive
same,Potency,[4],26.4 µM (active)
same,Potency,[5],26.4 µM (active)
Cc1ccc(C)c(OCCCC(C)(C)C(=O)O)c1,viability (% of control),[1],51%
same,Potency,[2],inactive
same,Potency,[3],inactive
same,Potency,[10],inactive
same,Potency,[11],inactive
O=C(NCCO[N+](=O)[O-])c1cccnc1,viability (% of control),[1],117%
same,Potency,[2],inactive
same,Potency,[3],inactive
same,Potency,[13],inactive
same,Potency,[10],inactive
same,Potency,[11],inactive
same,Potency,[6],inactive
Cc1cc(O)c2c(c1)C(=O)c1cc(O)cc(O)c1C2=O,viability (% of control),[1],109%
same,Potency,[2],9.35 µM (active) and 2.51 µM (active)
same,Potency,[3],9.35 µM (active)
same,Potency,[4],inactive
same,Potency,[13],inactive
same,Potency,[12],inactive
same,Potency,[8],23.9 µM (active)
Cc1cc(=O)oc2cc(O)ccc12,viability (% of control),[1],104%
same,Potency,[2],inactive
same,Potency,[3],inactive
same,Potency,[13],inactive
same,Potency,[5],inactive
same,Potency,[10],inactive
same,Potency,[11],inactive
same,Potency,[12],inactive
COC(=O)[C@H](Cc1ccccc1)NC(=O)[C@@H](N)CC(=O)O (H-Asp-Phe-OMe),viability (% of control),[1],114%
same,Potency,[2],inactive
same,Potency,[3],inactive
same,Potency,[10],inactive
same,Potency,[11],inactive
CC1Cc2ccccc2N1NC(=O)c1ccc(Cl)c(S(N)(=O)=O)c1 (configuration not stated),viability (% of control),[1],104%
same,Potency,[2],inactive
same,Potency,[3],inactive
same,Potency,[4],20.9 µM (active)
same,Potency,[11],inactive
same,Potency,[12],inactive
CC(C)c1ccc2oc3nc(N)c(C(=O)O)cc3c(=O)c2c1,viability (% of control),[1],97.4%
same,Potency,[2],1.66 µM (active) and inactive
same,Potency,[3],1.32 µM (active) and inactive
same,Potency,[5],inactive
same,Potency,[10],inactive
same,Potency,[11],inactive
same,Potency,[6],inactive
same,Potency,[12],inactive
CC(C)[C@H](N)C(=O)OCCOCn1cnc2c(=O)[nH]c(N)nc21,viability (% of control),[1],28.8%
same,Potency,[2],inactive
same,Potency,[3],inactive
same,Potency,[4],inactive
same,Potency,[13],inactive
same,Potency,[10],inactive
same,Potency,[11],inactive
same,Potency,[6],inactive
Oc1ccc(-c2nc(-c3ccc(F)cc3)c(-c3ccncc3)[nH]2)cc1,viability (% of control),[1],54.8%
same,Potency,[2],inactive
same,Potency,[3],inactive
same,Potency,[6],inactive
same,Potency,[12],inactive
same,Potency,[7],inactive
same,Potency,[9],inactive
Clc1ccc(C(Cn2ccnc2)OCc2c(Cl)cccc2Cl)c(Cl)c1 (configuration not stated),viability (% of control),[1],63.4%
same,Potency,[2],inactive
same,Potency,[3],inactive
same,Potency,[10],inactive
same,Potency,[11],inactive
Cc1ncc([N+](=O)[O-])n1CC(C)O (configuration not stated),viability (% of control),[1],98.4%
same,Potency,[2],inactive
same,Potency,[3],inactive
same,Potency,[13],inactive
same,Potency,[10],inactive
same,Potency,[11],inactive
same,Potency,[12],inactive
